Screening results: PubChem BioAssay, National Center for Advancing Translational Sciences (NCATS)
Rows were chosen to be rich in hits. Some 7.3% of all compounds tested hit in one or more screens of this group.
uPA generation = inhibitors of cell surface uPA generation; cell surface uPA generation assay, qHTS; 330,000 tested, 0.31% active; Potency, µM (titrated, usually from 38.3 µM), without a hit: at the top dose activity change, negative = inhibition, most hits filed as inhibitors; AID 540303; active means well fitted inhibition curve with a large enough effect; inconclusive means small, poorly fitted or top-dose-only effect; inactive means no such curve, though single readings can be large or run the other way; tested in mouse RAW 264.7 cells; further: on the % scale 0 is the no-effect control and ±100 the full control effect; nearly all actives have a fitted effect of over 55% in size
SMN2 splice up = increases expression of the SMN2 splice variant; AID 1458; HEK293 SMN2-luciferase splicing reporter, luminescence, 30-36 h; 210,000 tested, 2.8% active; Potency, µM (highest dose often 46.1 µM), without a hit: at the top dose activity change, positive = activation, hits mostly activators; further: % of control where 0% means no effect; nearly all actives have a fitted effect of over 55% in size
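qHTS luciferase splicing reporter: luminescence rises when SMN2 exon 7 is included in transfected HEK293 cells. Compound exposure lasted 30-36 h at 37C, with 4.5 mM final sodium butyrate as control, followed by a ONE-Glo read.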
NPC1 promoter act = activators of NPC1 promoter. Huh7 NPC1 promoter luciferase reporter, 24 h. Potency, µM (series often up to 9.22 µM), for inactives: at the highest dose activation, hits mostly activators. 320,000 tested, 2.4% active. AID 485313; further: % of control where 0% means no effect; nearly all actives have a fitted effect of over 60% in size
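Huh7 reporter cells (NPC1 promoter driving luciferase) are dosed with compound for 24 h at 37 °C, 5% CO2; luciferase detection reagent is then added and luminescence measured after 10 min at ambient temperature.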
ELG1 genotox = genotoxicity induction in ELG1-luciferase HEK293T cells; HEK293T ELG1-luciferase reporter, luminescence, 16 h; Potency, µM (top dose mostly 46 µM), inactives show top-dose activity change, positive = activation, most hits filed as activators; 330,000 tested, 1.3% active; further: % of control where 0% means no effect; nearly all actives have a fitted effect of over 60% in size
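HEK293T cells expressing luciferase-tagged ELG1 were treated with compound or DMSO for 16 hr at 37°C. Luciferase activity was then read after 30 min with ONE-Glo at room temperature; rising signal flags genetic stress.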
FLuc modulator = counter-screen for miR-21 project: firefly luciferase inhibitors or activators. P08659. purified FLuc, Km substrates, luminescence inhibition. Potency, µM (top dose mostly 57.5 µM), for inactives: at the highest dose activity change, negative = inhibition, actives largely listed as inhibitors. 360,000 tested, 6.9% active. AID 588342;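 further: plate controls were vehicle for no effect and reference inhibitor for full effect; nearly all actives have a fitted effect of over 55% in size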
Target sequence (P08659 whole entry, looked up): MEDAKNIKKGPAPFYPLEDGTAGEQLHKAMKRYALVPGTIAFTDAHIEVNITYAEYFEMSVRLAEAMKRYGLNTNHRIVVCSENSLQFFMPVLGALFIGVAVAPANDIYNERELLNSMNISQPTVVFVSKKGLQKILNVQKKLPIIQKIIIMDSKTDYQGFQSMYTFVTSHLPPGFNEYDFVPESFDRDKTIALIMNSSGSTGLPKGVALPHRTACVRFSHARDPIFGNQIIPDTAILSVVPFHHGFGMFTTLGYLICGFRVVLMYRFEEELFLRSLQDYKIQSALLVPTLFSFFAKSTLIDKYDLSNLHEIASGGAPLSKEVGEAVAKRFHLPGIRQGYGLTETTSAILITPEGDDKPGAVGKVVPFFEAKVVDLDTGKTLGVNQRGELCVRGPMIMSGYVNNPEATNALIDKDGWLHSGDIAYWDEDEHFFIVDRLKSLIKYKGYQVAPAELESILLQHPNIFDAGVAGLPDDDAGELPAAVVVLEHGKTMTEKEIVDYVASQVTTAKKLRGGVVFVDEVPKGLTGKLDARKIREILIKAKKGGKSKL
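Purified P. pyralis luciferase, 10 nM final, with Km-level 10 uM D-luciferin and 10 uM ATP in 50 mM Tris acetate pH 7.5, 10 mM Mg acetate, 0.01% Tween-20, 0.05% BSA; 6-point qHTS titration about 60 µM downward; luminescence read.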
Rab9 promoter act = Rab9 promoter activation | AID 485297 | 320,000 tested, 2.8% active | Huh7 Rab9 promoter-luciferase reporter, luminescence, 24 h | Potency, µM (highest dose often 9.22 µM), for inactives: at the top dose activation, negative = inhibition, hits mostly activators; further: % of control where 0% means no effect; nearly all actives have a fitted effect of over 60% in size
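Promoter activation is measured as luciferase luminescence in Huh7 cells stably transfected with a Rab9 promoter–luciferase construct, following 24 h compound exposure at 37 °C and 10 min reagent incubation at ambient temperature.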
Starred values were filed as active, the others as inactive; ? = inconclusive; . = no result shown; [ ] = another dose, or the depositor's remark. Unless noted, the call rests on the fitted dose curve; in most records, active means well fitted curve in the direction sought with a large enough effect; inconclusive means small, poorly fitted or top-dose-only effect, or another doubt; inactive means no such curve, though single readings can be large; an effect the other way counts as inactive or inconclusive. Potency means the concentration at half of the fitted maximal effect.

SMILES	uPA generation	SMN2 splice up	NPC1 promoter act	ELG1 genotox	FLuc modulator	Rab9 promoter act
Cc1c(Cl)cccc1NC(=O)Cn1nc(C)n2cccc2c1=O	-13.7%	.	-11.5%	0.0%[9.26 µM]	1.1%	-1.8%
Cc1cccc(OCCSc2nc3ccc(NC(=O)COc4ccccc4)cc3s2)c1	.	.	.	.	-5.1%	.
COc1ccc2cc(C#N)c(SCC(=O)N3CCCC3)nc2c1	-5.1%	19.3%	-0.8%	?	-4.8%	0.4%
CCOC(=O)N1CCN(C(=S)NC(=O)/C=C/c2ccc(C)cc2)CC1	5.3%	.	-4.5%	0.5%	13.5µM*	-1.2%
CCOC(=O)CNC(=O)CSc1cc(C)nc2ccc(OC)cc12	-1.5%	.	3.98µM*	?	6.75µM*	3.16µM*
CCc1cccc(C)c1NC(=O)Cn1nnc(-c2nc(-c3ccccc3F)no2)c1N	.	.	.	.	-0.9%	.
Cc1nc(NC(=O)/C=C/c2ccco2)sc1C	-8.2%	11.2µM*	-4.4%	?	?	-6.5%
O=C(/C=C/c1ccc(O)c([N+](=O)[O-])c1)c1ccc2ccccc2c1	-5.5%	.	22.5%	0.0%	7.57µM*	1.7%
O=C(O)/C=C\C(=O)Nc1ccc2c(c1)C(=O)c1cc(F)ccc1-2	.	-6.9%[9.22 µM]	.	.	.	.
CCN(CC)CCCNC(=O)c1oc2c(c1C)-c1nn(Cc3ccc(Cl)cc3)cc1CC2	.	.	.	.	-0.6%	.
Nc1cc(OCc2ccccc2)ccc1OCc1ccccc1	3.6%	.	.	.	.	.
O=C(OCC(=O)N1CCc2ccccc2C1)c1ccc(F)cc1Cl	0.6%	.	.	11.3%	.	.
Cc1cc(C(=O)Nc2cccc3cccnc23)ccc1[N+](=O)[O-]	-2.4%	24.5%	6.1%	3.8%	?	0.6%
O=C(CCS(=O)(=O)c1cccs1)Nc1ccc(C(=O)NC2CCCC2)cc1	2.5%	9.3%	-3.3%	-1.6%	-2.3%	-8.0%
Cc1nc2ccc(NC(=O)Cc3cccs3)cc2s1	1.9%	?	3.98µM*	?	7.57µM*	2.51µM*
Cc1ccc(C(=O)OCC(=O)N2CCCCCC2)c(O)c1	1.8%	.	?	13.5%	12µM*	2.82µM*
CCOc1ccc(NC(=O)CC2C(=O)N(c3cccc(C)c3)C(=O)N2CCC2=CCCCC2)cc1 (configuration not stated)	.	15.2%	.	.	7.3%	.
COc1cccc(C(=O)N(Cc2sccc2C)C2CCS(=O)(=O)C2)c1 (configuration not stated)	.	10.8%	.	.	2.6%	.
O=C(CSc1nnc(-c2ccco2)o1)c1ccc([N+](=O)[O-])cc1	13.2%	.	5.1%	0.3%	-2.0%	-0.7%
Cc1cccnc1NC(=O)Nc1ccc(Cl)cc1	?	.	-8.3%	?	4.26µM*	3.98µM*
CCCc1ccc(OC(C)c2nc(-c3ccc(-n4cccc4)cc3)no2)cc1 (configuration not stated)	.	-23.9%	.	.	-6.4%	.
COc1cccc(CNC(=O)CN2C(=O)COc3ccc(S(=O)(=O)Nc4ccccc4)cc32)c1	.	.	.	.	-16.6%	.
CCN(CC)c1ccc(C2Nc3cccc4cccc(c34)N2)cc1	0.2%	.	29.1%	2.7%	10.7µM*	22.9%
O=C(NCCc1ccccn1)c1ccc(OC(F)F)cc1	-8.4%	11.2µM*	1.41µM*	?	10.7µM*	0.794µM*
Cc1cc(N/N=C/c2ccc(N(C)C)cc2)nc(NCc2ccccc2)n1	-65.4%	.	1.6%	-11.9%	10.7µM*	-11.9%
SMILES	uPA generation	SMN2 splice up	NPC1 promoter act	ELG1 genotox	FLuc modulator	Rab9 promoter act
Cc1nc(Nc2ccc(C(=O)O)cc2)sc1-c1ccccc1	2.5%	.	1.26µM*	?	0.169µM*	?
C/C(=N\Nc1cc(N2CCOCC2)ncn1)c1ccccc1	?	.	2.51µM*	?	5.36µM*	2.51µM*
COc1cc(C(=O)NC(C)c2cc(C)ccc2C)ccc1OCC(=O)N1CCOCC1 (configuration not stated)	2.2%	.	0.7%	3.1%	4.0%	-2.9%
COc1ccc(CNC(=O)c2cnc(N3CCCC3)nc2C)c(OC)c1	.	.	.	.	-8.5%	.
COc1cccc(-c2cc(C(=O)NCc3ccco3)no2)c1	.	11.2µM*	3.16µM*	10.3µM*	10.7µM*	1.78µM*
O=S(=O)(c1ccccc1)N1CCC2(CC1)CN(c1ccccn1)C2	.	-44.3%	.	.	.	.
Cc1ccccc1NC(=O)COc1ccc2oc3c(c2c1)CCCC3	.	-2.0%	.	.	-1.6%	.
Cc1cccc(NC(=O)Nc2ccc(Cl)cc2)n1	1.7%	.	24.7%	16.1%	?	?
COc1ccc2c(c1)c(=O)oc1cc(OCC(=O)NCC3CCC(C(=O)O)CC3)ccc12 (configuration not stated)	-10.0%	.	10.6%	11.4%	10.7µM*	1.3%
COc1ccc(-n2ncc(C(=O)NCCCN3CCCCC3)c2C2CCN(C(=O)OC(C)(C)C)CC2)cc1	.	.	.	.	-3.0%	.
Cc1nc2ccc(NC(=O)Cc3c(F)cccc3Cl)cc2s1	?	.	2.82µM*	?	4.78µM*	2.51µM*
O=C(Cn1nnc(-c2cccc(C(F)(F)F)c2)n1)N1CCOCC1	.	-3.1%	-4.9%	3.7%	1.6%	4.7%
COc1ccc(/C=N/Nc2nc3ccccc3[nH]2)c(OC)c1OC	-1.1%	.	?	?	1.51µM*	?
CN1C(=O)/C(=C/c2cccc([N+](=O)[O-])c2)C(=O)N1c1ccccc1	-1.3%	.	-2.3%	?	15.1µM*	-2.0%
CCCC(=O)Nc1nnc(S(=O)(=O)N(CC)c2ccccc2)s1	-4.8%	.	1.3%	8.2%	-1.1%	-1.4%
C/C(=N\Nc1cc(N2CCOCC2)ncn1)c1cccc([N+](=O)[O-])c1	-14.2%	11.2µM*	17.6%	0.6%	-18.1%	21.5%
NC(=O)c1sc2nc(-c3ccco3)ccc2c1N	-9.4%	?	?	?	10.7µM*	?
CC(C)OP(=O)(c1ccc(N(C)C)cc1)C(O)c1ccc(N(C)C)cc1 (configuration not stated)	15.0%	.	-2.9%	0.4%	?	1.0%
O=C(/C=C/c1ccccc1Cl)c1cccnc1	-14.8%	-17.5%	-4.3%	14.0%	16.9µM*	1.1%
COc1ccc(/C=C2\CCC(C3CCCC3)C2=O)cc1Cn1cccn1 (configuration not stated)	-9.3%	-23.2%	-1.4%	11.9%	?	-4.5%
COc1ccc(OC)c(NC(=O)c2c(C)oc3ncnc(N4CCOCC4)c23)c1	.	.	.	.	-1.5%	.
CC(C)S(=O)(=O)C1=NSC2=NC(=O)/C(=C\c3ccc(-c4ccccc4)o3)C(=N)N21	5.0%	22.7%	1.1%	-5.7%	?	-14.0%
CCOc1ccc2[nH]c(C(=O)N/N=C/c3ccc(OC)cc3)cc2c1	-1.2%	.	-8.1%	5.9%	10.7µM*	-18.1%
Cc1ccc(S(=O)(=O)NCC(Nc2cccc(Cl)c2)c2ccccc2)cc1 (configuration not stated)	.	-22.8%	.	.	-12.3%	.
Cc1cc(C(=O)COC(=O)Cc2n[nH]c(=O)c3ccccc23)c(C)n1CC(F)(F)F	-0.2%	.	1.8%	0.1%	1.9%	-0.6%
